From PubChem BioAssay
Most compounds without a hit are left out; they make up all but 0.5% or so of the library.
E coli growth-1 = blocks Escherichia coli growth. OD600, 23 h; stronger effect = lower value. hit rate 0.21% among 330,000. OD600 absorbance (concentration not given with the values);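 active = OD600 absorbance below the run mean of sample wells minus 3.6 SD, in any replicate, cut at about 0.56 in these data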
E coli growth-2 = bacterial growth inhibition, counter-screen for AddAB inhibitors. inhibition, % at 11.9 µM. E. coli V3065 growth, OD600 absorbance, 18 h. hit rate 0.27% among 330,000;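 active = inhibition above the campaign's mean inhibition across all tested compounds plus 3 SD, cut at about 9.9% in these data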;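 note: uninfected addAB+ strain grown without phage in ampicillin broth; 0% = DMSO wells and 100% = ciprofloxacin 0.95 µg/ml wells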
Tat export inh = E. coli Tat transport inhibition; inhibition, % at 10 µM; E. coli MC4100 TorA-mCherry Tat export, fluorescence; hit rate 0.036% among 340,000; AID 488895;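 active = mean replicate inhibition at least 50% and at least half of replicates individually reaching 50%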;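 note: exported cargo escapes ClpAP degradation while cytoplasmic cargo is degraded and loses fluorescence; 0% = median of neutral control wells and 100% = median of NaSCN control wells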
phage Ecoli inh = E. coli growth loss with phage present. growth absorbance. hit rate 0.26% among 360,000. inhibition, % at 11.9 µM; in the data active = inhibition above about 11%
AddAB inh = less growth of phage-infected E. coli with AddAB. E. coli expressing H. pylori AddAB, absorbance growth. inhibition, % at 11.9 µM. hit rate 0.29% among 330,000; in the data active = inhibition above about 12%;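 note: 0% = vehicle wells of infected cells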
AddAB conf = confirmation screen: growth loss of phage-infected E. coli expressing H. pylori AddAB; hit rate 64% among 880; inhibition, % at 11.9 µM; E. coli V3065 expressing H. pylori AddAB, T4 phage, OD; T4 phage with gene 2 nonsense mutations; AID 488942; shares compounds with AddAB inh;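 active = mean inhibition above a set limit taken from the earlier primary screen, cut at about 13% in these data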;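 note: higher means less bacterial growth since AddAB block lets phage replicate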
RecBCD counter = AddAB counter-screen: growth loss of RecBCD+ E. coli infected with mutant T4 phage; shares compounds with AddAB inh; AID 488955; inhibition, % at 11.9 µM; hit rate 73% among 880; E. coli V66 + mutant T4 phage, OD growth;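 active = mean inhibition above the mean of solvent-only control wells plus 3 SD, cut at about 4% in these data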;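 note: optical density read after an 18 h incubation at 37 °C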
bact viab count = counter-screen: bacterial growth inhibition; shares compounds with AddAB inh; bacterial viability, absorbance (AddAB counterscreen); inhibition, % at 11.9 µM; hit rate 35% among 880; in the data active = inhibition above about 25%
RecBCD conf = confirmation: growth loss of phage-infected RecBCD+ E. coli (RecBCD inhibitor screen); shares compounds with phage Ecoli inh; E. coli V66 + T4 2- phage, growth OD; AID 651982; inhibition, % at 11.9 µM; hit rate 45% among 890;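 active = mean inhibition over triplicates exceeding the hit threshold derived in the original primary screen, cut at about 11% in these data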
Ecoli viability = inhibits E. coli viability, flagging RecBCD hits as nonselective | inhibition, % at 11.9 µM | shares compounds with phage Ecoli inh | hit rate 29% among 890 | absorbance (OD) growth; in the data active = inhibition above about 20%;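 note: E. coli strain V66 grown with compound alone and no phage infection; 0% = bacteria with DMSO vehicle only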
AddAB counter = growth loss of phage-infected AddAB E. coli, RecBCD counter-screen; shares compounds with phage Ecoli inh; E. coli expressing H. pylori AddAB + T4 phage, OD growth; gene 2 mutant T4, recBCD-deleted host; inhibition, % at 11.9 µM; hit rate 45% among 890;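 active = mean inhibition above the solvent-only control wells' mean plus 3 SD, cut at about 22% in these data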;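 note: higher means less bacterial growth from phage killing when AddAB is blocked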
* = called active by the depositor; . = no result shown.

SMILES | E coli growth-1 | E coli growth-2 | Tat export inh | phage Ecoli inh | AddAB inh | AddAB conf | RecBCD counter | bact viab count | RecBCD conf | Ecoli viability | AddAB counter
Clc1ccc(-c2csc(NN=Cc3ccco3)n2)cc1 | 0.7 | . | . | . | . | . | . | . | . | . | .
CC(=O)NC(c1ccccc1)c1cc([N+](=O)[O-])c2cccnc2c1O (stereo not drawn) | 0.69 | -5 | 1 | -5 | -2 | . | . | . | . | . | .
COc1ccc(/C=N\NC(=O)c2cc(O)c(O)c(O)c2)cc1COc1ccc(C(=O)OCC(C)C)cc1 | . | 10* | 2 | 12* | 15* | 12 | 8.8* | 8 | 5 | 9 | 10
Cc1cc(NN=Cc2ccncc2)nc2ccccc12 | 0.63 | . | . | . | . | . | . | . | . | . | .
CC(C)(C)C1COC(=O)CCC=CCC(CC(=O)NC(CO)Cc2ccccc2)C(=O)N1 (stereo not drawn) | 0.7 | . | . | . | . | . | . | . | . | . | .
Cc1ccc(C)c(S(=O)(=O)N2CCN(Cc3ccc(O)c4ncccc34)CC2)c1 | 0.66 | 16* | 1 | 17* | 17* | 13* | 15* | 10 | 8 | 13 | 19
COCCN=c1scc(-c2ccco2)n1/N=C/c1ccc(O)c(O)c1O | . | 5 | 12 | 9 | 9 | . | . | . | . | . | .
CC(=O)Oc1cc2cccc(OC(C)=O)c(=O)c2c(OC(C)=O)c1OC(C)=O | 0.64 | 14* | 0 | . | 18* | 25* | 19* | 15 | . | . | .
N#CC1=C(N)OC2=C(C(=O)CC(c3ccccc3)C2)C1c1ccoc1 (stereo not drawn) | 0.7 | 0 | 4 | 3 | 2 | . | . | . | . | . | .
CCOc1ccc(N(CC(=O)NN=Cc2ccc(OC(C)C)cc2)S(C)(=O)=O)cc1 | 0.69 | . | . | . | . | . | . | . | . | . | .
CCn1cc(C(=O)NCc2ccc3c(c2)OCO3)c(=O)c2cc(F)c(N3CCN(C)CC3)cc21 | 0.043* | 98* | 10 | 16* | 99* | 102* | 29* | 101* | 18* | 20 | 102*
O=C1NC(Cc2ccccc2)C(=O)N1Cc1ccccc1 (stereo not drawn) | 0.64 | . | -4 | 2 | . | . | . | . | . | . | .
S=c1nc[nH]c2nc[nH]c12 | 0.67 | 24* | 1 | 25* | 80* | 63* | 24* | 50* | 37* | 40* | 71*
Brc1ccc(N/N=C(/N=Nc2nn[nH]n2)c2ccccc2)cc1 | . | 30* | 15 | 26* | 30* | 22* | 26* | 25* | 21* | 23* | 28*
CCN(CC)c1ccc(C(=C2C=CC(=[N+](CC)CC)C=C2)c2ccccc2)cc1 | . | . | 64* | 79* | . | . | . | . | 73* | 80* | 83*
CCOC(=O)C1=Nc2ccccc2C1=[N+]=[N-] | . | 96* | 11 | 91* | 98* | 100* | 98* | 101* | 98* | 99* | 101*
CCn1c2ccc(C(C)=NO)cc2c2cc(C(C)=NO)ccc21 | 0.78 | . | . | . | . | . | . | . | . | . | .
CCC1C(Nc2ccccc2)CC2CCN3C(=O)CCCC1C23 (stereo not drawn) | 0.66 | . | . | . | . | . | . | . | . | . | .
Cc1ccc(/C=C/C(=O)c2c(C)nc3ccccn23)cc1 | 0.68 | 2 | -1 | 12* | 2 | . | . | . | -2 | -3 | 1
CCOC(=O)c1cn(CC)c2cc(N3CCN(C)CC3)c(F)cc2c1=O | 0.068* | 97* | 2 | 27* | 99* | 102* | 19* | 100* | 11* | 12 | 89*
